This is an account of results in PubChem BioAssay (NCI).

This is part of a sample that, as a whole, favours compounds with a hit. Of some 83,000 tested, about 20% had one in any assay.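 Testing used 96-well plates and a 48-hour single-concentration exposure. Example: -40 means 40% of the starting cells died.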 A number with no mark means an inactive call. Active and inactive are the calls of the source. Rule for the calls: active = growth percent below 10; inactive = the rest.

What all share (test): NCI-60 one-dose screen, 48 h (100 = growth as untreated, 0 = no growth, -100 = all killed)
Assay [1] concerns HCT-15 colon. The conditions noted are these: 10 µM unless noted.
The subject of assay [2] is HT29 colon. The following applies: 10 µM unless noted.
For assay [3], the system named is SNB-75 CNS. The conditions noted are these: 10 µM unless noted.
Assay [4] concerns SNB-19 CNS. The conditions noted are these: 10 µM unless noted.
Assay [5] relates to U251 CNS. The following applies: 10 µM unless noted.
Assay [6] deals with PC-3 prostate. The following applies: 10 µM unless noted.
Assay [7] deals with UACC-62 melanoma. The conditions noted are these: 10 µM unless noted.
The test system of assay [8] is LOX IMVI melanoma. The conditions noted are these: 10 µM unless noted.
The subject of assay [9] is SK-MEL-28 melanoma. The following applies: 10 µM unless noted.
The subject of assay [10] is SK-MEL-2 melanoma. The conditions noted are these: 10 µM unless noted.
Assay [11] concerns EKVX NSCLC. The conditions noted are these: 10 µM unless noted.
The test system of assay [12] is SN12C renal. The conditions noted are these: 10 µM unless noted.
Assay [13] relates to UO-31 renal. The conditions noted are these: 10 µM unless noted.
The test system of assay [14] is TK-10 renal. The conditions noted are these: 10 µM unless noted.
Assay [15] relates to ACHN renal. The following applies: 10 µM unless noted.
In assay [16] the test system is CAKI-1 renal. The following applies: 10 µM unless noted.
The test system of assay [17] is A498 renal. The following applies: 10 µM.
The test system of assay [18] is HL-60(TB) leukemia. The conditions noted are these: 10 µM unless noted.
The subject of assay [19] is SK-MEL-5 melanoma. The conditions noted are these: 10 µM unless noted.
Assay [20] has as its system CCRF-CEM leukemia. The following applies: 10 µM unless noted.

On to `O=C(CC1(O)C(=O)Nc2ccc(Br)cc21)c1ccc(C(=O)NCC2CCC3(CC2)OOC2(CCCCC2)OO3)cc1` (configuration not stated), for which the growth is 54.2% in [1]; 47.2% in [2]; 64.6% in assay [3]; 61.4% in [4]; 11.8% in assay [5]; 38.9% in [6]. Besides, the growth in [7] was 54.6%; in assay [8] it was 32.6%; in assay [9], 73.3%; in assay [10], 23.3%; in assay [11], -36.4% (active); in assay [12] it was 59.1%. Besides, the growth in [13] was -82.4% (active); in assay [14], 72.5%; in [15], -40.8% (active); in [16], 0.714% (active); in assay [17] it was 84.7%; in [18], -39.2% (active).
With `COC(=O)[C@@H](C)C[C@H](Cc1ccccc1)NC(=O)c1csc([C@@H](C[C@H](C(C)C)N(C)C(=O)[C@H](C)NC(=O)[C@H]2CCCCN2C)OC(C)=O)n1`, the growth in assay [1] is 45.4%; in assay [2], 9.42% (active); in [3] it was 18.1%; in [4], 27.7%; in assay [5], 10.8%; in assay [19], 19.3%. Also, the growth is 28.4% in assay [7]; 39.8% in [8]; 58.1% in assay [9]; 41.9% in assay [10]; 53.6% in assay [11]; 36% in assay [12]. Further, the growth is 66.4% in assay [13]; 61.7% in [14]; 48.2% in assay [15]; 56.4% in [17]; -19.6% (active) in assay [18]; 12.3% in assay [20].
Regarding `c1ccc(Nc2nc(-c3ccccc3)c[se]2)cc1`, the growth was 86.9% in assay [1]; 102% in assay [2]; 83% in assay [3]; 91.7% in [4]; 84.4% in assay [5]; 89.2% in assay [19]. Besides, the growth in assay [7] is 78.7%; in [8], 93.5%; in assay [9], 98.8%; in assay [10], 105%; in assay [11] it was 70.3%; in [12], 86.2%. Moreover, the growth is 46.2% in assay [13]; 83.5% in assay [14]; 84% in assay [15]; 55.7% in assay [16]; 55.9% in [17]; 102% in [18]. Also, in assay [20], the growth is 101%.
For `CC[C@]12C=CCN3CC[C@]4(C(=C(C(=O)OC)C1)Nc1cc(OC)c(OC(C)=O)cc14)[C@@H]32`, the growth in [1] is 21%; in [2], 0.643% (active); in assay [3] it was 50.6%; in assay [4] it was 32.2%; in assay [5], 3.52% (active); in assay [6] it was 22.5%. Also, the growth in assay [19] was -33.4% (active); in assay [8], -24% (active); in [10] it was 41.5%; in assay [11] it was 55.6%; in assay [12], 8.6% (active); in assay [13] it was 28.6%. In addition, the growth in assay [14] was 21.4%; in assay [15], 21.4%; in [16], 21%; in assay [17], -7.74% (active); in assay [18] it was -8.44% (active); in assay [20], 0.65% (active).
For `O=C(CC1(O)C(=O)Nc2ccccc21)c1ccc(C(=O)NCC2CCC3(CC2)OOC2(CCCCC2)OO3)cc1` (configuration not stated), the growth in [1] is 79.9%; in assay [2] it was 82.1%; in assay [3] it was 82.1%; in [4], 86.4%; in assay [5], 63.6%; in [6], 50.8%. Further, the growth in [7] was 63.4%; in assay [8] it was 57.3%; in [9] it was 86.4%; in assay [11] it was 58.3%; in assay [12], 74.4%; in [13] it was -77.2% (active). In addition, the growth in [14] is 104%; in [15], 60.1%; in assay [16], 39.5%; in assay [17] it was 93.7%; in assay [18], 31.7%.
With `CC(=O)O[C@H](C[C@H](C(C)C)N(C)C(=O)[C@@H](NC(=O)[C@H]1CCCCN1C)C(C)(C)C)c1nc(C(=O)N[C@@H](Cc2ccccc2)C[C@H](C)C(=O)O)cs1`, the growth was 5.59% (active) in assay [1]; 1.32% (active) in assay [2]; 17% in assay [3]; 23.4% in [4]; 11.1% in [5]; -50.6% (active) in assay [19]. Besides, the growth in assay [7] is 26.2%; in [8] it was 14.3%; in [9], 52.6%; in assay [10], 21.8%; in assay [11] it was 39.7%; in assay [12] it was 17.9%. The growth in assay [13] is 43%; in assay [14], 52.6%; in assay [15], 29%; in assay [17], -6.47% (active); in assay [18], -26% (active); in assay [20] it was 1.05% (active).
Take `O=C1CC2(CC3(Cl)C(Cl)=C(Cl)C2(Cl)C3(Cl)Cl)C(=O)O1` (configuration not stated): the growth is 113% in [1]; 113% in assay [2]; 89.4% in [3]; 106% in assay [4]; 107% in assay [5]; 93.6% in assay [6]. Besides, the growth in [19] is 102%; in assay [9], 112%; in assay [10], 121%; in assay [11] it was 95.7%; in assay [12], 107%; in assay [13] it was 63.5%. The growth in [14] was 98.7%; in [15] it was 105%; in [16], 97.9%; in [17], 98.9%; in [18], 97.1%; in [20], 114%.
As for `C=C(C)[C@@]12OC3(/C=C/C=C/CCCCC)O[C@@H]1[C@@H]1[C@@H]4O[C@]4(CO)[C@@H](O)[C@]4(O)C(=O)C(C)=C[C@H]4[C@@]1(O3)[C@H](C)[C@H]2OC(=O)c1ccccc1`, the growth in assay [1] was 67.1%; in assay [2], 14.1%; in [3], 56.6%; in assay [4] it was 92.8%; in assay [5] it was 53.2%; in assay [6], 28.6%. Besides, the growth in [8] is 50.9%; in [9], 81.5%; in assay [10] it was 80.4%; in [11], 67.4%; in [12], 16.5%; in [13] it was 39.7%. For the same molecule, the growth in assay [14] is 47.1%; in assay [15], 42.9%; in [16], 69.8%; in [17], -47.2% (active); in assay [18], -7.45% (active); in [20], 45.8%.
For the molecule `CC[C@H](C)[C@@H]1OC(=O)C(C)(C)[C@H](O)[C@H](Cc2ccccc2)OC(=O)[C@H](C(C)C)OC(=O)[C@@H](NC(=O)c2cccc(NC=O)c2O)[C@@H](C)OC1=O`, the growth was 36.2% in assay [1]; 48.4% in assay [2]; 63.9% in assay [3]; 49.5% in assay [4]; 41.2% in assay [5]; 43.9% in assay [6]. Besides, the growth in assay [8] is 38.1%; in assay [10], 36.2%; in assay [11], 29.9%; in [13] it was 47.3%; in [14], 49.8%; in assay [15], 46.4%. Besides, the growth was 38.7% in assay [16], 67.2% in assay [17] and 60% in [18].
As for `CC(C)=CC1C(C(=O)OCc2cccc(Oc3ccccc3)c2)C1(C)C` (configuration not stated), the growth in assay [1] was 98.9%; in [2] it was 86.5%; in assay [3], 115%; in assay [4] it was 98.4%; in assay [5] it was 98.6%; in assay [6], 92.8%. The growth in assay [7] is 78.4%; in assay [8], 93.4%; in [9], 119%; in [10] it was 108%; in [11], 82.4%; in [12] it was 94.5%. Besides, the growth was 76.5% in assay [13]; 96.6% in assay [14]; 91.6% in assay [15]; 59.6% in [16]; 69.6% in [17]; 119% in assay [18]. Moreover, the growth in assay [20] is 102%.
In the case of `C[C@@H]1CCC2[C@@H](C)[C@H](OC(=O)CCC(=O)NCCNC(=O)Cc3cc(=O)oc4cc(N(C)C)ccc34)O[C@@H]3O[C@]4(C)CC[C@@H]1C23OO4` (some centres not stated), the growth was 7.81% (active) in assay [1]; 26.4% in [2]; 60.9% in assay [3]; 65% in assay [4]; 34.4% in assay [5]; 33.2% in assay [19]. Further, the growth was 31.7% in assay [7]; -7.91% (active) in assay [8]; 57.5% in assay [9]; 40.7% in assay [10]; 35.3% in assay [11]; 32.2% in assay [12]. For the same molecule, the growth in assay [13] was 13%; in [14], 20%; in assay [15], 40.3%; in assay [16], 44.1%; in assay [17], 64.9%; in [18], -38.8% (active). Further, in assay [20], the growth is 23%.
